The values below come from PubChem BioAssay AID1159577 (Broad Institute, 2015).

Structures are written as SMILES. In all, about 1,300 compounds went through this assay and about 240 (18%) were called active. Inconclusive results (about 8%) are left out. No rule for the calls is given here. A selection follows. A call without a number means that no potency is given here. Potency and affinity values are given separately.

The assay can be described thus: toxicity to human hepatoma HepG2 cells – cell-based, cherry-picked samples, cytotoxicity control, dose response (AID 1159577). The conditions noted are these: HepG2 cytotoxicity counterscreen, plate reader; series mostly up to 19.5 µM.
Consider `CN1c2ccc(C#Cc3cccnc3)cc2[C@@H]2[C@@H](CCN2C(=O)C2CCC2)[C@@H]1CO`, for which the outcome was inactive. Then `CNC[C@@H]1Oc2cc(C#Cc3cccnc3)ccc2S(=O)(=O)N([C@H](C)CO)C[C@H]1C`, with “inactive”; and `COc1cc(CN2CC3(CCN(C(=O)c4cccnc4)CC3)c3c([nH]c4cc(OC)ccc34)[C@@H]2CO)cc(OC)c1`, with “inactive”. `C[C@H](CO)N1C[C@H](C)[C@@H](CN(C)Cc2ccc(Oc3ccccc3)cc2)OCc2ccccc2-c2c(n(C)c3ccccc23)C1=O`: the call was inactive. In the case of `COc1ccccc1S(=O)(=O)N(C)C[C@H]1OCc2ccccc2-c2c(n(C)c3ccccc23)C(=O)N([C@@H](C)CO)C[C@@H]1C`, the result was inactive. For `C[C@H](CO)N1C[C@H](C)[C@@H](CN(C)Cc2cccc(C(=O)Nc3ccccc3N)c2)OCc2ccccc2-c2c(n(C)c3ccccc23)C1=O`, the compound was classed as inactive. Then `C[C@H]1CN([C@@H](C)CO)C(=O)c2c(c3ccccc3n2C)-c2ccccc2CO[C@@H]1CN(C)Cc1cccc(O)c1`, with “inactive”. Under `COc1cccc(CN(C)C[C@H]2OCc3ccccc3-c3c(n(C)c4ccccc34)C(=O)N([C@H](C)CO)C[C@@H]2C)c1` stands “inactive”; under `C[C@H](CO)N1C[C@H](C)[C@@H](CN(C)S(=O)(=O)c2cccc(F)c2)OCc2ccccc2-c2c(n(C)c3ccccc23)C1=O`, “inactive”; under `C[C@@H]1CN([C@H](C)CO)C(=O)c2c(c3ccccc3n2C)-c2ccccc2CO[C@@H]1CN(C)Cc1cccc(F)c1`, “inactive”.

Take `COc1ccccc1S(=O)(=O)N(C)C[C@@H]1OCc2ccccc2-c2c(n(C)c3ccccc23)C(=O)N([C@@H](C)CO)C[C@@H]1C`: the compound was classed as inactive. Under `C[C@H]1CN([C@@H](C)CO)C(=O)c2c(c3ccccc3n2C)-c2ccccc2CO[C@H]1CN(C)C(=O)Nc1ccc(-c2ccccc2)cc1` stands “inactive”; under `C[C@H](CO)N1C[C@H](C)[C@H](CN(C)S(=O)(=O)c2ccc(Cl)cc2)OCc2ccccc2-c2c(n(C)c3ccccc23)C1=O`, “inactive”; under `Cc1ccc(S(=O)(=O)N(C)C[C@H]2OCc3ccccc3-c3c(n(C)c4ccccc34)C(=O)N([C@H](C)CO)C[C@@H]2C)cc1`, “inactive”. Under `O=C(C[C@H]1C[C@H]2c3cc(NC(=O)Cc4ccncc4)ccc3O[C@H]2[C@H](CO)O1)NCc1ccccc1` stands “inactive”.

As to `COc1cccc(NC(=O)N(C)C[C@@H]2Oc3cc(C#Cc4ccccc4)ccc3S(=O)(=O)N([C@H](C)CO)C[C@@H]2C)c1`, the compound was called inactive. Under `COc1ccc(S(=O)(=O)N(C)C[C@H]2Oc3ncc(-c4ccncc4)cc3C(=O)N([C@H](C)CO)C[C@@H]2C)cc1` stands “inactive”.

As to `COc1ccc(C#Cc2ccc3c(c2)O[C@@H](CN(C)C(=O)Nc2cccc(OC)c2)[C@H](C)CN([C@H](C)CO)S3(=O)=O)cc1`, the compound was called inactive. Then `C[C@@H]1CN([C@@H](C)CO)C(=O)c2cccc(NC(=O)c3cnccn3)c2O[C@@H]1CN(C)Cc1ccc(-c2ccccc2)cc1`, with “inactive”. Under `COc1ccc(NC(=O)N2CCC3(CC2)CN(C(=O)C2CCC2)[C@@H](CO)c2c3c3ccc(OC)cc3n2C)cc1` stands “inactive”; under `C[C@@H]1CN([C@@H](C)CO)C(=O)c2c(c3ccccc3n2C)-c2ccccc2CO[C@@H]1CN(C)C(=O)[C@H](C)c1ccccc1`, “inactive”. Then `C[C@H](CO)N1C[C@H](C)[C@@H](CN(C)C(=O)[C@H](C)c2ccccc2)OCc2ccccc2-c2c(n(C)c3ccccc23)C1=O`, with “inactive”. For the compound `CO[C@@H]1CN(C)C(=O)c2ccc(NC(=O)NC(C)C)cc2OC[C@@H](C)N(Cc2ccccc2)C[C@H]1C`, the compound was called inactive. Under `COc1cccc(NC(=O)N2[C@H](CO)[C@H](c3ccccc3)[C@H]2CNCC(C)C)c1` stands “inactive”; under `COc1ccc(-c2ccccc2[C@H]2[C@@H](C#N)N(C(=O)NC3CCCC3)[C@H]2CO)cc1`, “inactive”. Then `C[C@@H]1CN([C@@H](C)CO)C(=O)Cc2cc(NC(=O)Nc3ccc4c(c3)OCO4)ccc2O[C@@H]1CN(C)CC1CC1`, with “inactive”. Under `COc1ccc(NC(=O)Nc2ccc3c(c2)CC(=O)N([C@H](C)CO)C[C@H](C)[C@@H](CN(C)CC2CCCCC2)O3)cc1` stands “inactive”.

With `C[C@H](CO)N1C[C@H](C)[C@H](CN(C)CC2CC2)Oc2ccc(NC(=O)Nc3cccc4ccccc34)cc2CC1=O`, the outcome was inactive. With `C[C@@H]1CN([C@@H](C)CO)C(=O)c2cc(NC(=O)C3CC3)ccc2O[C@H]1CN(C)CC1CCCCC1`, the call was inactive.

Regarding `C[C@@H]1CN([C@@H](C)CO)C(=O)c2cc(NC(=O)Nc3ccc(C(F)(F)F)cc3)ccc2O[C@H]1CN(C)C(=O)Nc1cccc2ccccc12`, the call was inactive.

As for `C[C@H](CO)N1C[C@H](C)[C@H](CN(C)CC2CC2)Oc2ccc(NS(=O)(=O)c3ccc(Cl)cc3)cc2CC1=O`, the result was inactive. Then `COc1ccc(C#Cc2ccc3c(c2)O[C@@H](CN(C)S(=O)(=O)c2ccccc2F)[C@@H](C)CN([C@H](C)CO)S3(=O)=O)cc1`, with “inactive”; and `OC[C@@H]1[C@@H](c2ccccc2)C2(CN(CC3CC3)C2)N1Cc1ccc(F)cc1`, with “inactive”; and `COCC(=O)Nc1ccc2c(c1)C(=O)N(C)C[C@H](OC)[C@H](C)CN(Cc1cc(F)ccc1F)[C@H](C)CO2`, with “inactive”. Under `COc1ccc(S(=O)(=O)N(C)C[C@@H]2Oc3c(NC(=O)Nc4cccc5ccccc45)cccc3C(=O)N([C@H](C)CO)C[C@@H]2C)cc1` stands “inactive”.

For `COc1ccc(CN(C)C[C@@H]2Oc3c(NC(=O)c4ccc(-c5nccs5)cc4)cccc3C(=O)N([C@@H](C)CO)C[C@H]2C)cc1`, the outcome was inactive. Under `COc1ccc(S(=O)(=O)Nc2cccc3c2O[C@H](CN(C)Cc2ccc(-c4ccccc4)cc2)[C@@H](C)CN([C@H](C)CO)C3=O)cc1` stands “inactive”; under `C[C@H](CO)N1C[C@H](C)[C@@H](CN(C)Cc2ccc(-c3ccccc3)cc2)Oc2c(NC(=O)c3ccc(-c4nccs4)cc3)cccc2C1=O`, “inactive”.

As to `COc1ccc(NC(=O)N(C)C[C@H]2Oc3c(NC(=O)Nc4ccccc4)cccc3C(=O)N([C@@H](C)CO)C[C@H]2C)cc1`, the call was inactive. Then `COc1ccc(S(=O)(=O)N(C)C[C@H]2Oc3c(NC(=O)Nc4cccc5ccccc45)cccc3C(=O)N([C@@H](C)CO)C[C@H]2C)cc1`, with “inactive”; and `COc1ccc2c3c([nH]c2c1)[C@H](CO)N(Cc1ccc(F)cc1)CC31CCN(C(C)=O)CC1`, with “inactive”.

For the compound `CNC[C@H]1Oc2ncc(-c3ccc(OC)cc3)cc2C(=O)N([C@H](C)CO)C[C@H]1C`, the result was inactive. Then `C[C@@H]1CN([C@@H](C)CO)C(=O)c2cc(NC(=O)Nc3ccc4c(c3)OCO4)ccc2O[C@H]1CN(C)C(=O)Nc1cccc2ccccc12`, with “inactive”; and `C[C@H]1CN([C@@H](C)CO)S(=O)(=O)c2ccc(C#Cc3ccncc3)cc2O[C@H]1CN(C)S(=O)(=O)c1ccc(F)cc1`, with “inactive”. For `COc1ccccc1S(=O)(=O)N(C)C[C@@H]1Oc2cc(C#CCC(C)C)ccc2S(=O)(=O)N([C@@H](C)CO)C[C@@H]1C`, the result was inactive. Under `CC(C)CC#Cc1ccc2c(c1)O[C@H](CN(C)S(=O)(=O)c1ccc(F)cc1)[C@@H](C)CN([C@@H](C)CO)S2(=O)=O` stands “inactive”; under `COc1ccc(NC(=O)N(C)C[C@H]2Oc3cc(C#CCC(C)C)ccc3S(=O)(=O)N([C@H](C)CO)C[C@H]2C)cc1`, “inactive”; under `C[C@@H]1CN([C@@H](C)CO)S(=O)(=O)c2ccc(/C=C/c3ccccc3)cc2O[C@H]1CN(C)C(=O)C1CC1`, “inactive”. In the case of `C[C@@H]1CN([C@@H](C)CO)S(=O)(=O)c2ccc(/C=C/c3ccccc3)cc2O[C@H]1CN(C)Cc1cccnc1`, the result was inactive. Regarding `COc1cccc(NC(=O)N(C)C[C@@H]2Oc3cc(C#Cc4ccc(F)cc4)ccc3S(=O)(=O)N([C@H](C)CO)C[C@@H]2C)c1`, the compound was classed as inactive.

For `COc1cccc(NC(=O)N(C)C[C@@H]2Oc3cc(C#Cc4ccc(F)cc4)ccc3S(=O)(=O)N([C@@H](C)CO)C[C@@H]2C)c1`, the outcome was inactive.

For the compound `COc1ccccc1S(=O)(=O)N(C)C[C@@H]1Oc2cc(C#CCC(C)C)ccc2S(=O)(=O)N([C@@H](C)CO)C[C@H]1C`, the outcome was inactive. Then `CCCC(=O)N1CCC2(CC1)CN[C@@H](CO)c1[nH]c3cc(OC)ccc3c12`, with “inactive”; and `N#C[C@@H]1[C@H](c2ccccc2C2=CCCCC2)[C@@H](CO)N1S(=O)(=O)c1ccccc1`, with “inactive”. Under `COc1ccc(C#Cc2ccc3c(c2)[C@@H]2[C@@H](CCN2C(=O)C2CC2)[C@H](CO)N3)cc1` stands “inactive”.

Turning to `COCC(=O)N1CC2(C1)CN(Cc1cccc(Cl)c1)[C@@H](CO)c1[nH]c3cc(OC)ccc3c12`, the compound was called inactive. Under `CCC(=O)Nc1ccc2c(c1)OC[C@H](C)N(Cc1ccccn1)C[C@H](C)[C@H](OC)CN(C)C2=O` stands “inactive”; under `CN(C)CC#Cc1cccc(-c2nc(C(=O)N[C@@H]3CCN(Cc4ccccc4)C3)cc3c2[C@H](CCO)N(S(=O)C(C)(C)C)C3)c1` (stereo partly specified), “inactive”.

As to `COc1ccc(C#Cc2ccc3c(c2)O[C@@H](CN(C)S(=O)(=O)c2ccccc2F)[C@@H](C)CN([C@@H](C)CO)S3(=O)=O)cc1`, the call was inactive.

Consider `COc1ccc2c3c([nH]c2c1)[C@H](CO)N(Cc1cc(F)ccc1F)CC31CCN(C(C)=O)CC1`, for which the result was inactive. On to `CN1C[C@H]2[C@@H](c3ccccc31)[C@H](CO)N2Cc1ccccc1F`, for which the result was inactive. Then `COc1cccc(NC(=O)N2[C@@H](CO)[C@@H](c3ccccc3)[C@@H]2CNCC(C)C)c1`, with “inactive”. For `C[C@H](CO)N1C[C@H](C)[C@H](CN(C)C(=O)Nc2cc(F)ccc2F)Oc2cc(/C=C/c3ccccc3)ccc2S1(=O)=O`, the result was inactive. Then `C[C@H](CO)N1C[C@H](C)[C@H](CN(C)C(=O)Nc2ccc(F)cc2)Oc2cc(/C=C/c3ccccc3)ccc2S1(=O)=O`, with “inactive”. Then `Cc1ccc(-c2ccc3c(c2)O[C@@H](CN(C)Cc2cccnc2)[C@@H](C)CN([C@@H](C)CO)S3(=O)=O)cc1`, with “inactive”.

On to `C[C@@H]1CN([C@H](C)CO)S(=O)(=O)c2ccc(-c3ccncc3)cc2O[C@H]1CN(C)Cc1ccc(Oc2ccccc2)cc1`, for which the compound was called inactive.
